Values without a mark were called inactive.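 Rule for the calls: active = AUC reduced over 20% with Padj below 0.05 in at least 2 of 3 replicates; inactive = otherwise.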
Columns and labels:
Experiment in all cases: growth AUC relative to DMSO control (median of replicates) (fraction); higher = more growth (less inhibition), active = hit call of the paper
Details in all cases: 20 µM; 24 h
Coprococcus comes = tested on: Coprococcus comes
How it was run: (§1)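 Hourly OD600 readings over 24 h tracked anaerobic gut bacterial monocultures grown at 37 °C in mGAM from OD600 0.05 with 20 µM compound (1% DMSO). After the minimum OD was set to 0, area under the growth curve was normalised to the plate median of solvent-only wells, or to row and column medians on the industrial chemical plate. Values are medians of three biological replicates grown on separate days.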

Escherichia coli ED1a = tested on: Escherichia coli ED1a
How it was run: as §1

Escherichia coli IAI1 = tested on: Escherichia coli IAI1
How it was run: as §1

Eubacterium rectale = tested on: Eubacterium rectale
How it was run: as §1

[1] = tested on: Fusobacterium nucleatum subsp. animalis
How it was run: as §1

Lactobacillus gasseri = tested on: Lactobacillus gasseri
How it was run: as §1

Lactobacillus paracasei = tested on: Lactobacillus paracasei
How it was run: as §1

Odoribacter splanchnicus = tested on: Odoribacter splanchnicus
How it was run: as §1

[2] = tested on: Parabacteroides distasonis
How it was run: as §1

Parabacteroides merdae = tested on: Parabacteroides merdae
How it was run: as §1

Roseburia intestinalis = tested on: Roseburia intestinalis
How it was run: as §1

Streptococcus salivarius = tested on: Streptococcus salivarius
How it was run: as §1

Row | SMILES | growth AUC (Coprococcus comes) | growth AUC (Escherichia coli ED1a) | growth AUC (Escherichia coli IAI1) | growth AUC (Eubacterium rectale) | growth AUC [1] | growth AUC (Lactobacillus gasseri) | growth AUC (Lactobacillus paracasei) | growth AUC (Odoribacter splanchnicus) | growth AUC [2] | growth AUC (Parabacteroides merdae) | growth AUC (Roseburia intestinalis) | growth AUC (Streptococcus salivarius)
1 | COC1CCC2(CC1)NC(=O)C(c1cc(C)ccc1C)C2O (stereo not drawn) | 1.04 | 1.03 | 1.03 | 1.11 | 1.16 | 0.99 | 1.03 | 1.01 | 1.07 | 1.02 | 0.974 | 1.04
2 | N[C@@H](Cc1cc(I)c(Oc2cc(I)c(O)c(I)c2)c(I)c1)C(=O)O | 0.906 | 0.959 | 0.941 | 1.04 | 0.838 | 0.87 | 0.886 | 0.957 | 0.921 | 0.949 | 0.798 | 0.923
3 | Cc1cc(C2CC2)nc(Nc2ccc(O)cc2)n1 | 0.998 | 0.989 | 1.01 | 0.903 | 0.955 | 1.19 | 1.01 | 0.965 | 1.03 | 0.982 | 1.01 | 1.01
4 | NC1=C(Cl)C(=O)c2ccccc2C1=O | 1 | 0.896 | 0.804 | 1.19 | 1.25 | 0.863 | 0.995 | 0.876 | 0.528 (active) | 0.88 | 0.963 | 1
5 | CSc1nc(NC2CC2)nc(NC(C)(C)C)n1 | 0.981 | 1.03 | 1.03 | 0.974 | 1.06 | 1.05 | 0.987 | 1.11 | 1.02 | 0.991 | 0.981 | 1
6 | CCc1cccc(C)c1N(C(=O)C(=O)O)[C@@H](C)C(=O)O | 1.02 | 1.01 | 0.988 | 1.12 | 1.03 | 0.853 | 1.01 | 0.95 | 0.809 | 1.03 | 0.973 | 0.943
7 | O=C1NC(=O)c2ccccc21 | 1.02 | 1.02 | 1.02 | 0.984 | 1.05 | 1.06 | 1.04 | 0.89 | 1.02 | 1.02 | 1.11 | 1
8 | c1ccc2c(c1)-c1cccc3c1c-2cc1ccccc13 | 1.01 | 0.985 | 1.01 | 1.03 | 1.08 | 1.02 | 0.998 | 1.07 | 1.31 | 1.05 | 0.998 | 1.03
9 | C/C=C/C=C/CCCCCCCO | 0.995 | 1.01 | 0.983 | 1.03 | 1.08 | 0.96 | 0.984 | 1.03 | 0.967 | 0.982 | 1 | 0.994
10 | Cc1[nH]oc(=O)c1N=Nc1ccccc1Cl | 1.01 | 0.989 | 0.962 | 1.03 | 0.839 | 0.931 | 0.955 | 1.06 | 0.987 | 0.949 | 0.938 | 0.982
11 | COC1CCC2(CC1)NC(=O)C(c1cc(C)ccc1C)=C2OC1OC(CO)C(O)C(O)C1O (stereo not drawn) | 1.03 | 1.03 | 1.03 | 1.1 | 1.17 | 0.948 | 1.01 | 0.994 | 1.01 | 1.05 | 1 | 1.01
12 | CC(C)c1cc(Oc2ccccc2)cc(C(C)C)c1NC(=S)NC(C)(C)C | 0.896 | 1.01 | 1.01 | 0.45 (active) | 0.911 | 0.978 | 1.03 | 0.989 | 1.05 | 0.957 | 0.926 | 0.992
13 | C=CCc1ccc(O)c(OC)c1 | 0.971 | 1.03 | 1 | 1.01 | 1 | 0.95 | 0.957 | 0.96 | 0.97 | 0.996 | 0.937 | 0.975
14 | FC(F)(F)C(=NOCC1OCCO1)c1ccc(Cl)cc1 | 1.02 | 1.01 | 1.04 | 1.06 | 1.08 | 1.01 | 1.07 | 1.04 | 1 | 1.03 | 1.17 | 1.02
